These results are taken from PubChem BioAssay (Tox21).

Each structure is given as a SMILES string. Where “and” joins values, the source holds several entries; their conditions need not be identical. Equal entries are not always repeated. Inconclusive results are not listed. A structure can be active in one record and inactive in another. Calls of active or inactive are those of the source. Unless noted, calls follow the shape of the dose curve; as a rule, active = well fitted curve in the direction sought with a large enough effect in the repeat runs; inconclusive = weak or mixed curves; inactive = no such curve, though single readings can be large; an effect the other way counts as inactive or inconclusive.

Experiment [1] is described as follows: qHTS assay to identify small molecule agonists of the hypoxia (HIF-1) signaling pathway - cell viability counter screen (AID 1224844; calls by dose curve; also: nearly all actives have a fitted effect of over 50% in size). In outline: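 ME-180 HRE-bla cells, 2,000/well, 0.5% dialyzed FBS; 5 hr settle, 17 hr compound at 37C/5% CO2; CCF4-AM reporter read first, then CellTiter-Glo luminescence after 30 min RT.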
Background: In qHTS, concentration-response curves come from the screen itself.

A short description of experiment [2]: qHTS assay to identify small molecule agonists of H2AX (AID 1224845; active = well fitted activation curve with a large enough effect in the signal ratio in the repeat runs, not every such curve was filed as active; the % refers to the signal ratio; also: potency is read from the fitted curve at half-maximal effect). In outline:
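Phospho-H2AX Ser139 measured by HTRF (ex 320 nm; em 665 and 620 nm) after 24 hr antibody incubation. Compounds, 15 concentrations, 0.76% DMSO, were applied to CHO-K1 cells for 3hr at 37C before lysis.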

The nature of experiment [3]: qHTS assay to identify small molecule agonists of the hypoxia (HIF-1) signaling pathway (AID 1224846; active = well fitted activation curve with a large enough effect in the signal ratio in the repeat runs, not every such curve was filed as active; the % refers to the signal ratio). The essentials: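 Cell line: CellSensor HRE-bla ME-180; 2,000 cells/well; 0.5% dialyzed FBS; 5 h preincubation; DMSO compound pin transfer; 17 h, 37C, 5% CO2; CCF4-AM added; bla FRET signal scored for activation.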
Experiment [4] is described as follows: qHTS assay to identify small molecule agonists of H2AX - cell viability counter screen (AID 1224847; calls by dose curve; also: nearly all actives have a fitted effect of over 30% in size; also: potency is read from the fitted curve at half-maximal effect). In outline:
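Compounds tested at 15 concentrations were incubated 3 hr at 37C with wild-type CHO-K1 cells; cellular ATP-based luminescence (CellTiter-Glo) indicated viability.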

Experiment [5] can be described thus: qHTS assay to identify small molecule antagonists of the estrogen related receptor (ERR) signaling pathway from Tox21 library (AID 1224848). Also: nearly all actives have a fitted effect of over 50% in size. Also: potency is read from the fitted curve at half-maximal effect. The essentials: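 Reading was by luminescence 30 min after ONE-Glo addition. Before that, ERR cells at 2,000 per well had rested 6 h at 37 C/5% CO2 and then received pin-tooled compounds in DMSO for 18 h at 37 C.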
Experiment [6] can be described thus: qHTS assay to identify small molecule agonists of the estrogen related receptor (ERR) signaling pathway from Tox21 library (AID 1224849; calls by dose curve; also: nearly all actives have a fitted effect of over 15% in size). The note with it: ERR reporter cell line, ONE-Glo luciferase, 18 h; at 92.4 µM (top of the series). The essentials:
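ERR cells, 6 h pre-incubation 37 C/5% CO2; cpd in DMSO pinned; 18 h 37 C; ONE-Glo added, 30 min RT; luminescence read. Agonist mode, qHTS.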

Experiment [7] can be described thus: qHTS RealTime-Glo MT Cell Viability Assay in HepG2 cells - 24 hour (AID 1224867). Also: nearly all actives have a fitted effect of over 50% in size. In outline: (§1)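 Compound treatment began 5 h after plating HepG2 cells (600/well) with NanoLuc luciferase and prosubstrate. Plates stayed at 37 C for 40 h; luminescence was captured at six time points, 0 h through 40 h.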
Experiment [8] is described as follows: qHTS RealTime-Glo MT Cell Viability Assay in HEK293 cells - 32 hour (AID 1224868). Also: nearly all actives have a fitted effect of over 50% in size. Also: potency is read from the fitted curve at half-maximal effect. In outline: (§2)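 Quantitative high-throughput screen of the Tox21 10K library in HEK293: cells and RealTime-Glo reagents plated together, compound added at 5 h, luminescence monitored through 40 h at 37 C.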
A short description of experiment [9]: A CellTox Green Cytotoxicity Assay to monitor cytotoxicity in HEK293 cells - 0 hour (AID 1224869). Also: nearly all actives have a fitted effect of over 50% in size. The essentials: (§3)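 Nonlytic real-time cytotoxicity: HEK293 + CellTox Green reagent plated, 5 h preincubation, pintool compound addition (23 nL in DMSO), 37 C for 40 h, fluorescence measured at successive time points.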
The nature of experiment [10]: qHTS RealTime-Glo MT Cell Viability Assay in HepG2 cells - 40 hour (AID 1224870). Also: nearly all actives have a fitted effect of over 50% in size. In outline:
(§4)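 Real-time viability: cells seeded at 600 per well together with NanoLuc and cell-permeant prosubstrate, compounds added after 5 h incubation. Luminescence tracked at 0, 8, 16, 24, 32 and 40 h of exposure.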

A short description of experiment [11]: A CellTox Green Cytotoxicity Assay to monitor cytotoxicity in HEK293 cells - 40 hour (AID 1224871). Also: nearly all actives have a fitted effect of over 45% in size. Also: potency is read from the fitted curve at half-maximal effect. In outline:
as §3

A short description of experiment [12]: qHTS RealTime-Glo MT Cell Viability Assay in HEK293 cells - 16 hour (AID 1224872). Also: nearly all actives have a fitted effect of over 50% in size. Also: potency is read from the fitted curve at half-maximal effect. In outline:
as §2

Experiment [13] in a line: qHTS RealTime-Glo MT Cell Viability Assay in HepG2 cells - 8 hour (AID 1224873). Also: nearly all actives have a fitted effect of over 55% in size. In outline:
as §4

Experiment [14] can be described thus: qHTS RealTime-Glo MT Cell Viability Assay in HEK293 cells - 40 hour (AID 1224874). Also: nearly all actives have a fitted effect of over 50% in size. Also: potency is read from the fitted curve at half-maximal effect. As to conditions: RealTime-Glo luminescence; max response: stronger effect = lower value. The essentials:
(§5)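 Cells were seeded together with NanoLuc luciferase and a prosubstrate that viable cells reduce to a luciferase substrate. After a 5 h incubation at 37 C/5% CO2, compounds were added and luminescence was measured repeatedly during 40 h of treatment.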

The nature of experiment [15]: A CellTox Green Cytotoxicity Assay to monitor cytotoxicity in HEK293 cells - 24 hour (AID 1224875). Also: nearly all actives have a fitted effect of over 45% in size. In outline:
as §3

Experiment [16] can be described thus: qHTS RealTime-Glo MT Cell Viability Assay in HepG2 cells - 32 hour (AID 1224877). Also: nearly all actives have a fitted effect of over 55% in size. The essentials:
as §1

A short description of experiment [17]: A CellTox Green Cytotoxicity Assay to monitor cytotoxicity in HepG2 cells - 24 hour (AID 1224878). Also: nearly all actives have a fitted effect of over 45% in size. Also: potency is read from the fitted curve at half-maximal effect. In outline: (§6)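 Read-out is fluorescence of a cyanine dye excluded from live cells that stains DNA of dead HepG2 cells, with signal proportional to cytotoxicity. Plates were read at 0, 8, 16, 24, 32 and 40 h after compound addition.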
The nature of experiment [18]: A CellTox Green Cytotoxicity Assay to monitor cytotoxicity in HepG2 cells - 40 hour (AID 1224879). Also: nearly all actives have a fitted effect of over 40% in size. Also: potency is read from the fitted curve at half-maximal effect. The essentials:
as §6

Experiment [19] is described as follows: qHTS RealTime-Glo MT Cell Viability Assay in HEK293 cells - 0 hour (AID 1224880). Also: top concentration of the series differs between compounds; nearly all actives have a fitted effect of over 45% in size. In outline: as §5
The nature of experiment [20]: A CellTox Green Cytotoxicity Assay to monitor cytotoxicity in HepG2 cells - 16 hour (AID 1224876). Also: nearly all actives have a fitted effect of over 45% in size. Also: potency is read from the fitted curve at half-maximal effect. In outline:
as §6
% is scaled to controls: 0 for no effect and ±100 for the full control effect.

As to `COc1ccc(C(O)(c2cncnc2)C2CC2)cc1` (stereo unspecified), the Potency result in experiment [1], in [2], in experiment [4], in experiment [5], in [7] and in experiment [8] was “inactive” each time. The Potency result in experiment [9], in experiment [10], in experiment [11], in [12], in experiment [13] and in [15] was “inactive” in each case. Further, the Potency result in [16], in experiment [17] and in [18] was “inactive” throughout. In addition, the call in experiment [3] and in [19] was inactive. Further, in experiment [6], the activity change, positive = activation was 1.33% (inactive). In addition, the max response in [14] was 0.605% (inactive).

In the case of `O=C(O)COc1cc(Cl)c(Cl)cc1Cl`, the Potency result in [1], in experiment [2], in experiment [4], in experiment [5], in [7] and in [9] was “inactive” in each case. Moreover, the Potency entry in experiment [10], in [11], in experiment [12], in [15], in experiment [17] and in [18] was “inactive” each time. In addition, the outcome in experiment [3] and in experiment [19] was inactive. Further, the activity change, positive = activation in [6] is -7.72% (inactive) and -14.1% (inactive). For the same molecule, the Potency entry in experiment [8] was “inactive and 15.5 µM (active)”; in experiment [14] it was 15.5 µM (active). Further, the max response in [14] is 6.38% (inactive).

For `CCC[N+](CCC)(CCC)CCC`, the Potency result in experiment [1], in [2], in [4], in [5], in [7] and in experiment [8] was “inactive” throughout. Also, the Potency entry in experiment [9], in experiment [10], in [11], in experiment [12], in experiment [13] and in experiment [15] was “inactive” throughout. Besides, the Potency result in [16] and in experiment [18] was “inactive” throughout. Besides, the molecule was called inactive in experiment [3] and in experiment [19]. In addition, the activity change, positive = activation in experiment [6] is -9.29% (inactive). Also, in experiment [14], the max response is 6.01% (inactive).

In the case of `CCCCCl`, the Potency entry in experiment [1], in experiment [2], in experiment [4], in experiment [5], in [7] and in experiment [8] was “inactive” throughout. Besides, the Potency result in experiment [10], in experiment [11], in experiment [12], in experiment [15], in [20] and in experiment [16] was “inactive” each time. Moreover, the Potency result in experiment [17] and in experiment [18] was “inactive” each time. In addition, the outcome in [3] and in [19] was inactive. In experiment [6], the activity change, positive = activation is -0.331% (inactive). Besides, the max response in experiment [14] was 1.53% (inactive).

In the case of `C[Si](Cn1cncn1)(c1ccc(F)cc1)c1ccc(F)cc1`, the Potency result in experiment [1], in [2], in [7], in [10], in experiment [13] and in [15] was “inactive” each time. For the same molecule, the Potency result in [16] is “inactive”. For the same molecule, the outcome in [3] and in experiment [19] was inactive. In addition, the Potency in experiment [4] is 104 µM (active); in experiment [5], 28.2 µM (active) and 30.6 µM (active); in experiment [8], 25.4 µM (active) and 21.9 µM (active); in experiment [11], 54.9 µM (active); in experiment [12], 40.2 µM (active) and 21.9 µM (active); in experiment [14] it was 25.4 µM (active) and 21.9 µM (active). Also, the Potency in [20] is 50.6 µM (active) and inactive; in experiment [17], 50.6 µM (active); in experiment [18], 50.6 µM (active) and 49 µM (active). For the same molecule, in [6], the activity change, positive = activation was -66.3% (inactive) and -52.8% (inactive).

Consider `Cc1nc2ccccc2c(=O)n1-c1ccccc1Cl`, for which the Potency result in experiment [1], in experiment [4], in experiment [7], in [10], in experiment [11] and in experiment [15] was “inactive” throughout. Besides, the Potency result in [16], in experiment [17] and in [18] was “inactive” each time. Also, the Potency in experiment [2] is 27.8 µM (active); in [8], 21.4 µM (active); in experiment [14], 21.4 µM (active). The call in experiment [3] and in experiment [19] was inactive. For the same molecule, in experiment [6], the activity change, positive = activation is -29.9% (inactive).

As to `Clc1ccccc1`, the Potency entry in experiment [1], in [2], in experiment [4], in experiment [7], in experiment [8] and in experiment [9] was “inactive” each time. Also, the Potency entry in experiment [10], in [11], in experiment [12], in experiment [13], in experiment [15] and in experiment [20] was “inactive” each time. The Potency result in experiment [16], in experiment [17] and in [18] was “inactive” in each case. In addition, the call in experiment [3] and in [19] was inactive. Besides, the activity change, positive = activation in experiment [6] was 5.28% (inactive). The max response in experiment [14] is -1.5% (inactive).
